Laboratory results published in the supplement of paper PMC10849652.
The full data set covers some 7,900 targets. This sample favours those with a hit. About 0.6% of all pairs of compound and target were hits. Values without a mark were called inactive.

Experiments:
Assay in all cases: log2 fold change, soluble protein after heating vs DMSO (PISA); higher = thermal stabilisation; K562 cells, 10 uM, 30 min; active = over 0.2 and 3.5 SD of the protein, either way, in both replicates (recomputed)
[1] = compound: CS(=O)(=O)c1ccc(-c2cnc(N)c(C(=O)Nc3ccccc3)n2)cc1
Outline: (§1)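 Quantification of soluble protein used TMTpro 16plex LC-MS/MS, with channel sums equalised. Samples were the supernatant after 21,000xg for 90 min of pooled aliquots from K562 cells (2×10^6 cells/mL) treated with 10 μM compound for 30 min, heated for 3 min over 48°C-58°C, and extracted in PBS with 0.5% NP-40 at 4°C. Values, from duplicates, describe thermal stability against control samples on a log2 fold-change scale.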

crizotinib = compound: C[C@@H](Oc1cc(-c2cnn(C3CCNCC3)c2)cnc1N)c1c(Cl)ccc(F)c1Cl [crizotinib]
Outline: as §1

[2] = compound: C[C@@H]1COCCN1C2=NC(=NC(=C2)C3(CC3)S(=O)(=O)C)C4=C5C=CNC5=CC=C4
Outline: as §1

[3] = compound: C[C@H](C1=CC=C(C=C1)C(=O)NC2=C3C=CNC3=NC=C2)N
Outline: as §1

duvelisib = compound: C[C@H](Nc1ncnc2nc[nH]c12)c1cc2cccc(Cl)c2c(=O)n1-c1ccccc1 [duvelisib]
Outline: as §1

gandotinib = compound: Cc1cc(Nc2cc(CN3CCOCC3)c3nc(C)c(Cc4ccc(Cl)cc4F)n3n2)n[nH]1 [gandotinib]
Outline: as §1

tozasertib = compound: Cc1cc(Nc2cc(N3CCN(C)CC3)nc(Sc3ccc(NC(=O)C4CC4)cc3)n2)n[nH]1 [tozasertib]
Outline: as §1

[4] = compound: Cc1cc(SCc2sc(-c3ccc(C(F)(F)F)cc3)nc2C)ccc1OCC(=O)O
Outline: as §1

doramapimod = compound: Cc1ccc(-n2nc(C(C)(C)C)cc2NC(=O)Nc2ccc(OCCN3CCOCC3)c3ccccc23)cc1 [doramapimod]
Outline: as §1

ispinesib = compound: Cc1ccc(C(=O)N(CCCN)[C@@H](c2nc3cc(Cl)ccc3c(=O)n2Cc2ccccc2)C(C)C)cc1 [ispinesib]
Outline: as §1

Sequence of UniProt Q9NP58 (Q9NP58 whole entry, looked up): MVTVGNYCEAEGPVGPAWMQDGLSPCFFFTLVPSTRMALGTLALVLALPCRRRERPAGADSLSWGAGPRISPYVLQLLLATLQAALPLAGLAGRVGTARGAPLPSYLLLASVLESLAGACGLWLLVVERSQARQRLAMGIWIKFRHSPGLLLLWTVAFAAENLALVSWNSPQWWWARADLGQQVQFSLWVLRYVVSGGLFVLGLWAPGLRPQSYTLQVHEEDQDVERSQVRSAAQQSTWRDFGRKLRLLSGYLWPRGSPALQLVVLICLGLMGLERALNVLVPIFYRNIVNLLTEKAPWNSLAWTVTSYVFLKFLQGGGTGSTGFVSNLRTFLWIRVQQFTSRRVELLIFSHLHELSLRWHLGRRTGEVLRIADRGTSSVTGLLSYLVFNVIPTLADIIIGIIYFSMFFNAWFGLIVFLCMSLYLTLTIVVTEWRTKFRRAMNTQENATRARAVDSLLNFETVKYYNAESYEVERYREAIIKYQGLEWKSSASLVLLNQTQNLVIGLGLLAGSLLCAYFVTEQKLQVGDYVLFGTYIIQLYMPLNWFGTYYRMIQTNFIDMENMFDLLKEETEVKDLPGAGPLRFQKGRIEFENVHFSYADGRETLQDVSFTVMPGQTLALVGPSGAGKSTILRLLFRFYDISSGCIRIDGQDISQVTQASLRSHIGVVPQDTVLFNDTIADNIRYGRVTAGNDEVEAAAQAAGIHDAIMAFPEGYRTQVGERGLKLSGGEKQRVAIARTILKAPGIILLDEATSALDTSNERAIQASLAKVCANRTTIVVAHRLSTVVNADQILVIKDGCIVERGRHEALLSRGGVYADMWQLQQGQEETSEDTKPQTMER
Sequence of UniProt Q06481 (Q06481 whole entry, looked up): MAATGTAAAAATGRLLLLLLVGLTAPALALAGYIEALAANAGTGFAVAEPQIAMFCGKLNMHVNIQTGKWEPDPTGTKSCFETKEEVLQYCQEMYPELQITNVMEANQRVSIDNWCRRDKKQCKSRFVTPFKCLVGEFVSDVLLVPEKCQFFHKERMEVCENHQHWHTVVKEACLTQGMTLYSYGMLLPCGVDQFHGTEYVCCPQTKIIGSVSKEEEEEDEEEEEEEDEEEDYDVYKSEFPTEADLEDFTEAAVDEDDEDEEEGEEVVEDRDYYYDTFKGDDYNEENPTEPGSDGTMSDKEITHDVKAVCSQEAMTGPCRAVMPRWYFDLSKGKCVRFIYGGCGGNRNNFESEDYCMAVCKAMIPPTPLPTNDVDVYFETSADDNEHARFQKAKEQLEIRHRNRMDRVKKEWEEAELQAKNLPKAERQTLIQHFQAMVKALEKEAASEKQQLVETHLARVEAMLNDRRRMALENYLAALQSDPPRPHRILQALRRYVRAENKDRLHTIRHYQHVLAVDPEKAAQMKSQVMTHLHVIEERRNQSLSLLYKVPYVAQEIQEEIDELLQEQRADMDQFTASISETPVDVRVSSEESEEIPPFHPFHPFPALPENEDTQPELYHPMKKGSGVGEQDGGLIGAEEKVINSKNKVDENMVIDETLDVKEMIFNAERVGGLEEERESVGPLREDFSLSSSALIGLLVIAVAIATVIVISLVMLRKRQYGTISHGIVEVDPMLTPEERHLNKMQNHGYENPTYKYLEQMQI
Sequence of UniProt P54707 (P54707 whole entry, looked up): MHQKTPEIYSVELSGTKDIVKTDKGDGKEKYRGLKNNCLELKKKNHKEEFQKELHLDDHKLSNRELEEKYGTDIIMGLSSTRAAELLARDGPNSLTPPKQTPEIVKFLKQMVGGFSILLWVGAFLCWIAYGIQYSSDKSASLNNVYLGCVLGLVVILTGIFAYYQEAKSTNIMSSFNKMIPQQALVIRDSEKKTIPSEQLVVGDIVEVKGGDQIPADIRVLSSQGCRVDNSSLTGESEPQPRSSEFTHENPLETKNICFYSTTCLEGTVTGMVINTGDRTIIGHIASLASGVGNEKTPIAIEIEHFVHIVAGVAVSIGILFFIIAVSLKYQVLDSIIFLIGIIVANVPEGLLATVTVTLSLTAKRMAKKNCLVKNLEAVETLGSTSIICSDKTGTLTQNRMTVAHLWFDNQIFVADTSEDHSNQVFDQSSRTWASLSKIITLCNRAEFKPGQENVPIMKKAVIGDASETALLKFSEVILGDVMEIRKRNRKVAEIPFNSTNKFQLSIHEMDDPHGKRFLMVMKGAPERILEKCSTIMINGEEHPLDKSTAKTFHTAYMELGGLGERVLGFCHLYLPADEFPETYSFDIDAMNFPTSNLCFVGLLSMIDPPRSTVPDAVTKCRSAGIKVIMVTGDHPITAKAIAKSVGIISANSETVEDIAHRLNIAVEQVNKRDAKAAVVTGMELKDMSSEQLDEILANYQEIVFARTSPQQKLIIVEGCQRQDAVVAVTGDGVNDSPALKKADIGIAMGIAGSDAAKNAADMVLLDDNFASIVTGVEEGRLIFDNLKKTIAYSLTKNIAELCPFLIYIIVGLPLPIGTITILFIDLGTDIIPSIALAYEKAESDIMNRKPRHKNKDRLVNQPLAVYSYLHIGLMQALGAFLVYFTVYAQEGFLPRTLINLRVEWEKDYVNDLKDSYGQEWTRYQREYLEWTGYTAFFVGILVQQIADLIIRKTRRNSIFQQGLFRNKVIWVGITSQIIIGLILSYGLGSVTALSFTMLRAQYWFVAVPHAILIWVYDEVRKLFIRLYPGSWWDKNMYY
Sequence of UniProt Q9Y6H3 (Q9Y6H3 whole entry, looked up): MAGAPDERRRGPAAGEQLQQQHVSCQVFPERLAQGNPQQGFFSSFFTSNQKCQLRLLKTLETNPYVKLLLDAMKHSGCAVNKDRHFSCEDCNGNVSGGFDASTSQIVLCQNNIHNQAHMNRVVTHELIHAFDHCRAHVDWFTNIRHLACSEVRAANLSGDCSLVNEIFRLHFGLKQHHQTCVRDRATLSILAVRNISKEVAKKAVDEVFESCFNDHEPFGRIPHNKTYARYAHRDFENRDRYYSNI
Sequence of UniProt P53367 (P53367 whole entry, looked up): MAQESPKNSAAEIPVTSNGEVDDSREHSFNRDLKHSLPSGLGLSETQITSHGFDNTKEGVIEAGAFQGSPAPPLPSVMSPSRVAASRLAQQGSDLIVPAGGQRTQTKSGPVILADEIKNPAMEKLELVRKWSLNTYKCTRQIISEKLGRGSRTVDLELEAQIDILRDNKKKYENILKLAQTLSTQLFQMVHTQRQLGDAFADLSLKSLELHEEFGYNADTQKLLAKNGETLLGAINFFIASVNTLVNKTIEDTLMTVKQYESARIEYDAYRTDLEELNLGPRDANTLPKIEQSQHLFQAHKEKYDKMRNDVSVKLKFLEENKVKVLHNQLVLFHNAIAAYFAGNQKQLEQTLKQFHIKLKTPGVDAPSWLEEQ
Sequence of UniProt Q9UJX6 (Q9UJX6 whole entry, looked up): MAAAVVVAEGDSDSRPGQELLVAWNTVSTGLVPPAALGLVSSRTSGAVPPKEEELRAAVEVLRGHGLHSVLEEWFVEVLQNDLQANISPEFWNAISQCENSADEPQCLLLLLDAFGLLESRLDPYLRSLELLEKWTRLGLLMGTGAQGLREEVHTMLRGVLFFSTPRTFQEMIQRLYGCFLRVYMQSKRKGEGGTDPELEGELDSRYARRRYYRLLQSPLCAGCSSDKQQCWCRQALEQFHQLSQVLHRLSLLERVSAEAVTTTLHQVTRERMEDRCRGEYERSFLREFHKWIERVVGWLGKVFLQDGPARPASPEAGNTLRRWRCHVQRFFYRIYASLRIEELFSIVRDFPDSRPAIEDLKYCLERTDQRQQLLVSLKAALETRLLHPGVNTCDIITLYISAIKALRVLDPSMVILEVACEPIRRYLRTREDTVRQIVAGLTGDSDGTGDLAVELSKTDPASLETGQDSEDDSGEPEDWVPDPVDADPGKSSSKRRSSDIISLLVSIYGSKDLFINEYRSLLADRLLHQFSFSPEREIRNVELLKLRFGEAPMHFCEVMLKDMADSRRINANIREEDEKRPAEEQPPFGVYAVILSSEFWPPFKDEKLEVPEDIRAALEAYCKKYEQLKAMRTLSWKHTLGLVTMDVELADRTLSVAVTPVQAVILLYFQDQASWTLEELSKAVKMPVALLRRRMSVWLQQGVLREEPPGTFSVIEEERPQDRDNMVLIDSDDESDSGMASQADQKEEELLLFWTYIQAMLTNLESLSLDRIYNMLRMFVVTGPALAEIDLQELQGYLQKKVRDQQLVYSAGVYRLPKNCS
Sequence of UniProt Q9UKV5 (Q9UKV5 whole entry, looked up): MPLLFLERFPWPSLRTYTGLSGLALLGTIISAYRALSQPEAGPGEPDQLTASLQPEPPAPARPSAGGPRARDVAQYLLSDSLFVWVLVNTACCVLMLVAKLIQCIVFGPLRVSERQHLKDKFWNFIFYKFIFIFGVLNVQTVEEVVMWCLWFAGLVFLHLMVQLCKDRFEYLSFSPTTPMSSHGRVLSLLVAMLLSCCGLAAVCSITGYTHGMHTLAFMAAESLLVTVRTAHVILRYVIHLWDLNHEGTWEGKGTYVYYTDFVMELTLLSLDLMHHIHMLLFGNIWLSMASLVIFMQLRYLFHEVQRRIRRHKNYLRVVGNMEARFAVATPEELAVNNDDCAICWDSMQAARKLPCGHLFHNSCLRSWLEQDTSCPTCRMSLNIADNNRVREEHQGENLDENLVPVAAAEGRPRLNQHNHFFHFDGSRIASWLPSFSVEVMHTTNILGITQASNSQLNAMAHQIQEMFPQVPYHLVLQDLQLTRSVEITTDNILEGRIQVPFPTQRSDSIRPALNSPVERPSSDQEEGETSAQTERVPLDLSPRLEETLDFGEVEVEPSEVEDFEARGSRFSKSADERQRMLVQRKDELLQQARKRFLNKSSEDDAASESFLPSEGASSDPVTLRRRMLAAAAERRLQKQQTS
Sequence of UniProt Q9P287 (Q9P287 whole entry, looked up): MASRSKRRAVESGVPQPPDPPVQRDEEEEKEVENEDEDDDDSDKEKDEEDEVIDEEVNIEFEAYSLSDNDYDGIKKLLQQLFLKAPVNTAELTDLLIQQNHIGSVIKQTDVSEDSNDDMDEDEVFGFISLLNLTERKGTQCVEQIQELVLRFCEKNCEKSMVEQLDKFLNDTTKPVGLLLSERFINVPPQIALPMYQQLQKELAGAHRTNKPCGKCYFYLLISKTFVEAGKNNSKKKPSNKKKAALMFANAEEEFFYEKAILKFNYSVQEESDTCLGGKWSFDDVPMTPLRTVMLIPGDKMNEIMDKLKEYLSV

Target | log2 fold change [1] | log2 fold change (crizotinib) | log2 fold change [2] | log2 fold change [3] | log2 fold change (duvelisib) | log2 fold change (gandotinib) | log2 fold change (tozasertib) | log2 fold change [4] | log2 fold change (doramapimod) | log2 fold change (ispinesib)
ATAD3B (UniProt Q5T9A4) | 0.009 | -0.171 | -0.112 | 0.191 | -0.05 | 0.033 | 0.034 | 0.105 | 0.137 | -0.544 (active)
ALG5 (UniProt Q9Y673) | 0.005 | -0.045 | 0.06 | -0.065 | 0.11 | -0.084 | -0.046 | 0.045 | -0.032 | 0.001
APPL1 (UniProt Q9UKG1) | -0.019 | -0.015 | -0.078 | 0.034 | 0.077 | 0.123 | -0.028 | -0.003 | 0.032 | -0.098
AMFR (UniProt Q9UKV5) | -0.008 | -0.04 | 0.018 | -0.034 | 0.028 | 0.012 | -0.029 | 0.071 | 0.057 | -0.331 (active)
ANAPC2 (UniProt Q9UJX6) | -0.025 | -0.084 | 0.034 | 0.035 | 0.027 | -0.044 | 0.012 | 0.028 | 0.022 | -0.02
BCCIP isoform 2 (UniProt Q9P287) | -0.006 | -0.012 | 0 | 0.062 | 0.067 | -0.047 | 0 | 0.011 | -0.008 | 0.059
APLP2 (UniProt Q06481) | 0 | 0.032 | -0.012 | -0.035 | 0.088 | 0.117 | 0.103 | -0.049 | 0.049 | 0.16
BCL9L (UniProt Q86UU0) | 0.029 | 0.085 | 0.018 | -0.002 | -0.011 | 0.097 | -0.076 | -0.112 | 0.006 | 0.025
AP2M1 (UniProt Q96CW1) | 0.018 | -0.066 | -0.04 | -0.193 | -0.036 | -0.002 | -0.09 | -0.007 | 0.029 | 0.044
BRIX1 (UniProt Q8TDN6) | -0.027 | -0.097 | -0.292 | 0.318 | -0.117 | 0.056 | 0.196 | 0.093 | 0.288 | 0.166
ATP9B (UniProt O43861) | 0.281 | -0.033 | -0.066 | -0.098 | 0.029 | -0.053 | 0.004 | 0 | 0.015 | -0.208
ATP12A isoform 2 (UniProt P54707) | 0.02 | 0.162 | 0.138 | -0.087 | 0.067 | -0.047 | -0.027 | -0.056 | -0.004 | 0.137
ADD2 (UniProt P35612) | 0.021 | -0.005 | 0.022 | -0.052 | 0.017 | -0.042 | -0.057 | -0.029 | 0.016 | 0.088
BCCIP (UniProt Q9P287) | -0.015 | -0.02 | -0.044 | 0.074 | -0.03 | -0.093 | -0.005 | 0.037 | 0.01 | 0.001
AAR2 (UniProt Q9Y312) | -0.06 | -0.081 | 0.019 | 0.054 | 0.045 | -0.29 | 0.011 | 0.021 | -0.038 | 0.085
ACSM3 (UniProt Q53FZ2) | -0.001 | -0.002 | 0.027 | -0.095 | -0.131 | -0.037 | -0.001 | 0.049 | 0.023 | 0.226
ATP23 (UniProt Q9Y6H3) | -0.002 | -0.116 | 0.044 | 0.072 | -0.124 | -0.128 | 0.002 | 0.046 | -0.051 | -0.188
AGPAT1 (UniProt Q99943) | 0.017 | 0.187 | 0.043 | -0.018 | 0.041 | -0.106 | 0.012 | 0.014 | 0.019 | 0.096
ALDH6A1 (UniProt Q02252) | -0.008 | 0.042 | 0.109 | 0.009 | 0.106 | -0.057 | -0.054 | 0.008 | 0.033 | -0.042
ALG11 (UniProt Q2TAA5) | 0.142 | 0.007 | 0.103 | -0.04 | 0.059 | -0.129 | 0.036 | 0.015 | 0.038 | 0.029
ARL3 (UniProt P36405) | 0.029 | 0.041 | 0.019 | -0.017 | 0.08 | 0.025 | 0.033 | -0.012 | -0.003 | 0.063
ABCB6 (UniProt Q9NP58) | 0.03 | -0.457 (active) | 0.093 | -0.057 | 0.015 | -0.031 | -0.017 | -0.028 | 0.049 | -0.207
ARFIP1 (UniProt P53367) | 0.833 | -0.309 | 0.026 | -0.061 | 0.161 | -0.223 | -0.065 | 0.014 | 0 | -0.232
ACP1 isoform 2 (UniProt P24666) | 0.008 | -0.079 | 0.016 | 0.15 | 0.004 | -0.137 | -0.09 | 0.12 | 0.033 | -0.041
ALKBH4 (UniProt Q9NXW9) | 0.082 | -0.033 | 0.172 | 0.029 | -0.068 | -0.084 | 0.024 | 0.12 | 0.037 | -0.109
BAIAP2 (UniProt Q9UQB8) | 0.023 | -0.115 | 0 | -0.039 | 0.014 | -0.053 | -0.061 | 0.08 | 0.086 | -0.057
AKR1C3 (UniProt P42330) | -0.101 | 0.028 | -0.009 | -0.035 | 0.23 | 0.005 | -0.059 | 0.078 | -0.012 | 0.371
BTAF1 (UniProt O14981) | 0.055 | -0.076 | 0.094 | 0.041 | -0.016 | -0.05 | 0.015 | 0.044 | 0.006 | 0.016
AARSD1 isoform 3 (UniProt Q9BTE6) | 0.062 | 0.054 | 0.012 | 0.013 | -0.04 | -0.081 | 0.055 | 0.038 | -0.05 | 0.067
